An excerpt weighted towards active compounds, which were near 19% of everything screened.
HT1080 IDH1KD tx = kills HT-1080 cells with IDH1 knockdown. HT-1080 IDH1 knockdown viability, ATP luminescence, 48 h. Potency, µM (series often up to 46.1 µM), for inactives: at the top dose activity, negative = toxicity, usual class: cytotoxic. 360,000 tested, 2% active. AID 686971;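 further: potency means the concentration at half of the fitted maximal effect; 0% = DMSO wells and -100% = cell-free medium wells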
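In this qHTS, HT-1080 cells depleted of IDH1 are exposed for 48 h at 37 °C to compound titrations. Toxicity is scored from CellTiter-Glo luminescence, with DMSO as full viability and medium alone as none.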
DT40 TDP1 no CPT = qHTS for Inhibitors of human tyrosyl-DNA phosphodiesterase 1 (TDP1): qHTS in cells in absence of CPT. Potency, µM (highest dose often 46.2 µM), inactives show at the highest dose activity change, negative = growth inhibition, hits mostly inhibitors. 420,000 tested, 15% active. DT40 Tdp1-/- hTDP1 cells, no CPT, ATP luminescence, 48 h; further: potency means the concentration at half of the fitted maximal effect; nearly all actives have a fitted effect of over 55% in size
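Camptothecin absent (DMSO only). Human TDP1-complemented DT40 knockout cells, 400 cells/well, 37 °C for minimum 48 hr; ATP measured via CellTiter-Glo, 30 min dark incubation, luminescence.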
DT40 TDP1 CPT = DT40-hTDP1 cell growth loss with CPT. chicken DT40 Tdp1-/-;hTDP1 cells + 20 nM CPT, ATP luminescence, 48 h. 420,000 tested, 12% active. Potency, µM (titrated, usually from 46.2 µM), inactives show at the top dose activity change, negative = growth inhibition, usual class: inhibitors; further: potency means the concentration at half of the fitted maximal effect; nearly all actives have a fitted effect of over 55% in size
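Chicken DT40 Tdp1-/- cells complemented with human TDP1, 400 cells/well, exposed to compounds plus 20 nM camptothecin for at least 48 h at 37 C; viability read as ATP content by CellTiter-Glo luminescence.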
IL1B secr inh = inhibitors of inflammasome signaling (IL-1 beta secretion) | AID 743279 | activity change, % at 57.5 µM | THP-1 LPS/ATP IL-1B secretion, AlphaLISA, 16 h; active compounds read low | 360,000 tested, 4.7% active; in the data active means activity change below about -50%; inconclusive means mostly about -30% to -49%
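Secreted IL-1B measured by AlphaLISA bead assay after 16 h compound exposure of THP-1 cells; compounds (final up to 57.5 uM) added 1 h before LPS (250 ng/mL) and ATP (1.25 mM) stimulation; lower signal means less secretion.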
HT1080-NT tox = kills 2HG-producing HT-1080-NT fibrosarcoma cells | HT-1080-NT fibrosarcoma viability, CellTiter-Glo ATP luminescence, 48 h | Potency, µM (top dose mostly 46.1 µM), for the others: top-dose activity, negative = less viability, actives largely listed as cytotoxic | 360,000 tested, 1.6% active | AID 686970;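 further: NT is the 2HG producing partner of a matched IDH1 knockdown line; potency means the concentration at half of the fitted maximal effect; 0% = DMSO-treated cells and -100% = media-only wells without cells; nearly all actives have a fitted effect of over 55% in size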
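Viability by CellTiter-Glo luminescence after 48 h compound exposure at 37C of HT-1080-NT cells (750/well, RPMI, 5% FBS). % activity scaled between DMSO wells and medium-only wells, then curve-fitted and categorized by curve class.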
* = called active by the depositor; ! = a repeat was not active; [ ] = remark or other dose. Unless noted, the call rests on the fitted dose curve; in most records, active means well fitted curve in the direction sought with a large enough effect; inconclusive means small, poorly fitted or top-dose-only effect, or another doubt; inactive means no such curve, though single readings can be large; an effect the other way counts as inactive or inconclusive. Unless noted, on the % scale 0 is the no-effect control and ±100 the full control effect.

CCN(CC)CCC(=O)N1c2ccccc2Sc2ccc(NC(=O)OC)cc21 was read as HT1080 IDH1KD tx -2%, DT40 TDP1 no CPT 0%, DT40 TDP1 CPT -1%, IL1B secr inh -79* and HT1080-NT tox -8%.
Screening CCOC(=O)C1=CCN(S(=O)(=O)c2cccc(Cl)c2)C1c1cccc(F)c1 (centres undefined) returned HT1080 IDH1KD tx -9%, DT40 TDP1 no CPT 21µM*, DT40 TDP1 CPT 21µM*, IL1B secr inh inconclusive and HT1080-NT tox -14%.
Screening CCOc1ccc(NC(=O)N(O)C2(C#N)CCCCC2)cc1 returned HT1080 IDH1KD tx 9%, DT40 TDP1 no CPT 4%, DT40 TDP1 CPT -1%, IL1B secr inh -17 and HT1080-NT tox 7%.
Screening CCCCn1c(O)c(/C=C/C=C/C=Nc2ccccc2)sc1=S returned HT1080 IDH1KD tx -8%, DT40 TDP1 no CPT 15µM*, DT40 TDP1 CPT 12µM*, IL1B secr inh -7 and HT1080-NT tox -10%.
Cc1ccccc1-c1noc(-c2ccc(N3CCCCC3)c([N+](=O)[O-])c2)n1 was read as DT40 TDP1 no CPT 12µM* and DT40 TDP1 CPT inconclusive.
CCNC(=S)N1CCN(c2ccccn2)CC1 was read as HT1080 IDH1KD tx 17%, DT40 TDP1 no CPT -23%, DT40 TDP1 CPT 26%, IL1B secr inh -13 and HT1080-NT tox 20%.
For CCn1c(=O)c2sccc2n2c(CCCC(=O)NCCc3ccc(S(N)(=O)=O)cc3)nnc12 the results were HT1080 IDH1KD tx -24%, DT40 TDP1 no CPT 1%, DT40 TDP1 CPT 3%, IL1B secr inh -15 and HT1080-NT tox -23%.
For COc1cc(/C=N/NC(=O)c2ccoc2C)cc(OC)c1OC the results were HT1080 IDH1KD tx 8%, DT40 TDP1 no CPT 13µM*, DT40 TDP1 CPT inconclusive, IL1B secr inh -3 and HT1080-NT tox 16%.
COc1ccc(C(=O)CC(C#N)c2ccc3c(c2)OCO3)cc1OC (centres undefined) was read as HT1080 IDH1KD tx -19%, DT40 TDP1 no CPT 21µM*, DT40 TDP1 CPT inconclusive, IL1B secr inh -10 and HT1080-NT tox 4%.
`COc1cc(-c2nc(C(=O)NC3CCCCC3)cc3c2[nH]c2ccccc23)cc(OC)c1OC` gave HT1080 IDH1KD tx -20%, DT40 TDP1 no CPT 23µM*, DT40 TDP1 CPT 16µM*, IL1B secr inh inconclusive and HT1080-NT tox -5%.
`c1ccc(CCSc2ncnc3nc[nH]c23)cc1` gave HT1080 IDH1KD tx -15%, DT40 TDP1 no CPT 8.2µM*, DT40 TDP1 CPT 16µM*, IL1B secr inh 42 and HT1080-NT tox -5%.
Screening NC(=O)CC(NC(=O)c1ccccc1)c1ccc(NCc2ccccn2)c([N+](=O)[O-])c1 (centres undefined) returned HT1080 IDH1KD tx 3%, DT40 TDP1 no CPT -7%, DT40 TDP1 CPT 10%, IL1B secr inh -5 and HT1080-NT tox 1%.
O=C1COc2ccc(S(=O)(=O)N3CCCCCC3)cc2N1 was read as HT1080 IDH1KD tx 2%, DT40 TDP1 no CPT -10%, DT40 TDP1 CPT 14%, IL1B secr inh -11 and HT1080-NT tox 2%.
Screening Cc1ccc(S(=O)(=O)n2nc(-c3ccc(Cl)cc3)nc2NCc2ccco2)cc1 returned HT1080 IDH1KD tx -11%, DT40 TDP1 no CPT inconclusive, DT40 TDP1 CPT inconclusive, IL1B secr inh inconclusive and HT1080-NT tox -8%.
O=C(Nc1c2c(nn1-c1ccc(F)cc1)CS(=O)C2)c1ccc(S(=O)(=O)N2CCOCC2)cc1 (centres undefined) was read as HT1080 IDH1KD tx 17%, DT40 TDP1 no CPT 4%, DT40 TDP1 CPT 7%, IL1B secr inh 4 and HT1080-NT tox 21%.
C=CCOC(=O)Cn1cnc2c(sc3nc(C)cc(C)c32)c1=O was read as HT1080 IDH1KD tx -12%, DT40 TDP1 no CPT -17%, DT40 TDP1 CPT 5%, IL1B secr inh -71* and HT1080-NT tox -12%.
CCC(Sc1nc(N)c(NC(=O)c2ccc(OC)cc2)c(=O)[nH]1)C(=O)O (centres undefined) was read as HT1080 IDH1KD tx 9%, DT40 TDP1 no CPT 2%, DT40 TDP1 CPT 3%, IL1B secr inh 0 and HT1080-NT tox 9%.
COc1cc(C(C)=O)ccc1OCC(=O)N1CCC(Cc2ccccc2)CC1 was read as HT1080 IDH1KD tx -14%, DT40 TDP1 no CPT inconclusive, DT40 TDP1 CPT inconclusive, IL1B secr inh -10 and HT1080-NT tox -15%.
Screening OCCCNc1ncnc2oc(-c3ccccc3)c(-c3ccccc3)c12 returned HT1080 IDH1KD tx inconclusive, DT40 TDP1 no CPT 16µM*, DT40 TDP1 CPT inconclusive, IL1B secr inh -24 and HT1080-NT tox inconclusive.
`COc1cccc(/C=C/C(=O)NCc2cn3cc(Cl)ccc3n2)c1` gave HT1080 IDH1KD tx -2%, DT40 TDP1 no CPT 2%, DT40 TDP1 CPT 0%, IL1B secr inh -16 and HT1080-NT tox -1%.
`Cc1ccc(SCc2cc(=O)[nH]c(Nc3nc(C)c4ccc(C)cc4n3)n2)cc1` gave HT1080 IDH1KD tx 20%, DT40 TDP1 no CPT inconclusive, DT40 TDP1 CPT inconclusive, IL1B secr inh 22 and HT1080-NT tox 29%.
Cc1ncoc1C(=O)N1CCCC(C(=O)c2ccc(-c3ccccc3)c(F)c2)C1 (centres undefined) was read as HT1080 IDH1KD tx -3%, DT40 TDP1 no CPT inconclusive, DT40 TDP1 CPT inconclusive, IL1B secr inh -9 and HT1080-NT tox -12%.
Screening Cc1ccc(NC(=O)CSCC(=O)NC2=NCCS2)cc1 returned HT1080 IDH1KD tx 16%, DT40 TDP1 no CPT -11%, DT40 TDP1 CPT inconclusive, IL1B secr inh 5 and HT1080-NT tox -1%.
Screening O=C(NNS(=O)(=O)c1ccc([N+](=O)[O-])cc1)c1ccc([N+](=O)[O-])cc1 returned HT1080 IDH1KD tx 12%, DT40 TDP1 no CPT -21%, DT40 TDP1 CPT 4%, IL1B secr inh 3 and HT1080-NT tox 13%.
Cc1cc(OCc2cc(C(=O)N(C)Cc3nonc3C)no2)cc(C)c1Cl was read as HT1080 IDH1KD tx -23%, DT40 TDP1 no CPT -3%, DT40 TDP1 CPT inconclusive, IL1B secr inh -16 and HT1080-NT tox -25%.
CC(C)CC(=O)N1CCN(C(=O)c2ccc(F)cc2)CC1 was read as HT1080 IDH1KD tx 16%, DT40 TDP1 no CPT inconclusive, DT40 TDP1 CPT -11%, IL1B secr inh -3 and HT1080-NT tox 0%.
`CCOC(=O)C1CCN(C(=O)c2c(-c3ccccc3)noc2C)CC1` gave HT1080 IDH1KD tx -2%, DT40 TDP1 no CPT -25%, DT40 TDP1 CPT 13%, IL1B secr inh -73* and HT1080-NT tox 1%.
For Cc1ccccc1NCC(=O)N/N=C\c1ccc2c(c1)OCO2 the results were HT1080 IDH1KD tx -10%, DT40 TDP1 no CPT inconclusive, DT40 TDP1 CPT -29%, IL1B secr inh -26 and HT1080-NT tox -4%.
O=S1(=O)CCO[C@H]2Cc3ccccc3[C@H]2N1Cc1cccc(F)c1 was read as HT1080 IDH1KD tx -1%, DT40 TDP1 no CPT -4%, DT40 TDP1 CPT 21µM*!, IL1B secr inh 15 and HT1080-NT tox -3%.
CCCCN(C)CCNC(=O)c1cc2c(-c3ccccc3F)nn(C)c2s1 was read as HT1080 IDH1KD tx inconclusive, DT40 TDP1 no CPT inconclusive, DT40 TDP1 CPT -12%, IL1B secr inh -97* and HT1080-NT tox 18µM*.

Screening results (PubChem)
